We go through 27 compounds from PubChem BioAssay (NCI).

About 83,000 compounds went through this panel and 20% of them were active in at least one assay; those are over-represented in the sample as a whole.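 Values shown are percent growth following 48 h exposure of cells in 96-well plates to a single concentration of compound; below 10 was considered active.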 Values without a mark were called inactive. Active and inactive are the calls of the source.

Holding throughout (experiment): NCI-60 one-dose screen, 48 h (100 = growth as untreated, 0 = no growth, -100 = all killed)
Common to all, as to conditions: 10 µM

Test [1] deals with SK-MEL-2 melanoma.
Test [2] concerns EKVX NSCLC.
The test system of test [3] is SN12C renal.
In test [4] the test system is UO-31 renal.
Test [5] relates to TK-10 renal.
The test system of test [6] is ACHN renal.
Test [7] concerns CAKI-1 renal.
Test [8] has as its system A498 renal.
Test [9] has as its system CCRF-CEM leukemia.
For test [10], the system named is MOLT-4 leukemia.

Consider `COC(=O)CCCCCCCCC(C)c1ccc(C(C)=O)cc1` (stereo not given), for which the growth in test [1] is 96%; in [2] it was 95.3%; in [3], 110%; in [4], 96.9%; in test [5] it was 98.3%; in test [6] it was 99.3%. Also, the growth in test [7] was 97.6%; in test [8], 112%; in test [9], 111%; in test [10], 89.8%.

As for `NC(=O)C12C(=O)NC(=O)C1(C(=O)O)C21CCCC1` (stereo not given), the growth in test [1] is 108%; in [2], 106%; in test [3] it was 101%; in test [4], 75.8%; in test [5], 111%; in [6], 112%. Besides, the growth is 112% in test [7], 114% in test [8], 96.9% in test [9] and 97.2% in test [10].

For the compound `CCN1CCOC1C(C)C` (stereo not given), the growth is 95.3% in test [1]; 107% in [2]; 99.8% in test [3]; 79.5% in test [4]; 130% in test [5]; 102% in test [6]. The growth is 98.2% in test [7], 98.8% in [8], 103% in test [9] and 94.3% in test [10].

Regarding `COc1ccc(Cn2cc3c(c2-c2ccccc2)CC(C)(C)c2cnoc2-3)cc1`, the growth in test [1] was 53%; in [2], 38.7%; in test [3], 50.6%; in [4], 43.9%; in test [5], 75%; in [6], 53.9%. Also, the growth is 6.85% (active) in test [7], 49.4% in test [8], 22.7% in [9] and 40% in test [10].

`CCOc1nc(-c2ccccc2)cc2c(O)c(C(=O)N/N=C/c3ccc(OC)cc3)[nH]c(=O)c12`: the growth in test [1] was 98.5%; in test [2], 99.7%; in [3], 114%; in [4], 66.8%; in [5], 120%; in test [6], 100%. Further, the growth in test [7] is 92.5%; in test [8], 132%; in test [9] it was 91.8%; in test [10], 63%.

As to `O=[N+]([O-])c1ccc2c(c1)Cc1cc(I)ccc1-2`, the growth in test [1] was 109%; in test [2], 84.6%; in test [3], 107%; in [4] it was 91.9%; in [5], 118%; in test [6], 110%. The growth in test [7] was 102%; in test [8], 102%; in test [9], 96.8%; in [10] it was 91.8%.

As for `CCN(CC)CCCOC(=O)Nc1ccccc1Cl`, the growth is 101% in test [1]; 108% in [2]; 102% in test [3]; 91.7% in test [4]; 98.9% in [5]; 108% in [6]. Further, the growth in test [7] is 104%; in test [8], 97.7%; in [9], 88.4%; in [10] it was 98%.

Regarding `COC(=O)c1ccc(Cn2ccc(=O)[nH]c2=O)cc1`, the growth in test [1] was 100%; in [2], 116%; in [3], 104%; in test [4] it was 89.3%; in test [5], 104%; in [6], 107%. Also, the growth in [7] is 97.4%; in test [8], 120%; in test [9], 92%; in test [10], 89.3%.

Regarding `O=CNc1c(Cl)cc2c(c1Cl)Cc1cc([N+](=O)[O-])ccc1-2`, the growth was 38.1% in test [1]; 30.7% in [2]; 80.6% in [3]; 71.7% in [4]; 90.3% in [5]; 68.7% in test [6]. Moreover, the growth in [7] is 82.1%; in test [8], 85.9%; in test [9], 14.7%; in test [10], 33%.

`Nc1nc(SCC#CCCl)c2[nH]cnc2n1`: the growth in test [1] was 57.2%; in [2] it was 54.4%; in [3], 44.8%; in [4], -6.63% (active); in test [5] it was 37%; in test [6], 44%. For the same compound, the growth in test [7] is 9.59% (active); in [8] it was 53.8%; in [9], 23.3%; in test [10], 35.8%.

In the case of `COc1ccc(NC(=O)CCn2cnc3c(cc(-c4ccccc4)n3-c3ccccc3)c2=O)cc1`, the growth in [1] was 104%; in [2], 85.8%; in test [3], 85.1%; in test [4], 88.8%; in test [5], 105%; in test [6], 82%. For the same compound, the growth is 78.3% in test [7], 108% in test [8], 93.3% in [9] and 104% in test [10].

For the compound `COc1cc([C@@H]2c3cc4c(cc3[C@H](SC(=N)N)[C@H]3COC(=O)[C@H]23)OCO4)cc(OC)c1OC`, the growth in test [1] was 30.8%; in test [2], 33.2%; in [3] it was 27.3%; in test [4] it was 29.3%; in test [5] it was 72.4%; in test [6], 26.3%. Also, the growth in test [7] is 5.13% (active); in test [8] it was 48.2%; in [9], 4.96% (active); in test [10], 26%.

For `[O-]c1c[n+](-c2ccc(Cl)cc2)no1`, the growth in test [1] is 102%; in test [2] it was 103%; in [3], 92.9%; in [4], 84.8%; in [5], 116%; in test [6], 106%. The growth in [7] is 108%; in [8], 98.7%; in test [9], 111%; in [10], 102%.

Consider `CC1(C)Cc2c(cn(Cc3ccccc3)c2-c2ccccc2)-c2oncc21`, for which the growth in test [1] was 102%; in test [2] it was 85.2%; in test [3] it was 97%; in test [4], 89.7%; in test [5], 106%; in test [6] it was 99.9%. Further, the growth in test [7] was 79.8%; in [8], 126%; in [9], 94.2%; in [10], 86.1%.

For the compound `Oc1ccc(Cn2cc3c(c2-c2ccccc2)CCc2cnoc2-3)cc1`, the growth in test [1] was 102%; in test [2], 80.2%; in [3] it was 91.7%; in [4] it was 88.8%; in test [5], 111%; in [6] it was 90%. Besides, the growth is 81.7% in [7], 104% in test [8], 99.1% in test [9] and 80.5% in test [10].

With `Nc1cc2c(cc1Cl)-c1ccc(Cl)cc1C2=O`, the growth in test [1] was 95.7%; in test [2] it was 67.7%; in test [3] it was 93.1%; in test [4], 61.6%; in test [5], 117%; in [6], 98.4%. The growth in [7] was 96.4%; in [8] it was 95.7%; in test [9] it was 86.1%; in test [10] it was 81.4%.

As for `C=CCNCCCN1C(=O)c2ccc3c4c(ccc(c24)C1=O)C(=O)N(CCCNCC=C)C3=O`, the growth in test [1] was -35.6% (active); in test [2], -78.7% (active); in [3], -77.7% (active); in [4] it was -44.3% (active); in test [5], -3.01% (active); in test [6], -9.77% (active). The growth in [7] is -42.8% (active); in test [8], -71% (active); in [9], 4.96% (active); in [10], -3.33% (active).

Consider `COc1cc(/C=C/C(=O)c2cc(-c3ccc(F)cc3)ccc2O)cc(OC)c1OC`, for which the growth in [1] is 75.4%; in test [2], 53%; in test [3] it was 74.3%; in test [4], 53.1%; in [5] it was 108%; in test [6] it was 76.8%. In addition, the growth was 60.5% in [7], 81.8% in test [8], -3.16% (active) in test [9] and 26.3% in [10].

`COc1c(C)c(C)c(OC)c2c1[nH]c(=O)c1c3cccnc3cn21`: the growth in test [1] was 110%; in test [2], 100%; in test [3] it was 99.5%; in test [4], 91.2%; in [5], 117%; in [6], 114%. Moreover, the growth is 104% in [7], 120% in test [8], 101% in [9] and 99.4% in [10].

As for `CCCCCN(CCCCC)C(C)C(O)c1ccc2cc(Cl)c3ccccc3c2c1` (stereo not given), the growth in test [1] was 87%; in test [2] it was 102%; in [3], 89.6%; in test [4], 70.6%; in [5], 94.8%; in test [6], 102%. The growth is 87.4% in [7], 83.1% in test [8], 92.2% in test [9] and 98.6% in test [10].

Consider `N#CC1C=Cc2c(ccc3ccccc23)N1C(=O)c1ccccc1` (stereo not given), for which the growth in [1] is 40.7%; in [2] it was 17.3%; in [3] it was 39.1%; in test [4] it was 38.2%; in [5], 52.8%; in test [6], 42.7%. The growth in [7] is 20.6%; in test [8], -7.88% (active); in test [9], 20.3%; in [10], 18.9%.

`CCOC(=O)c1c(O)c2cc(-c3ccccc3)nc(OCC)c2c(=O)n1C`: the growth was 87.9% in test [1]; 96% in test [2]; 98.7% in test [3]; 79.6% in test [4]; 123% in test [5]; 98.3% in test [6]. Besides, the growth in test [7] is 97.3%; in test [8] it was 90.3%; in test [9], 56%; in [10] it was 107%.

Turning to `Cn1c(=O)c2[nH]c(C(O)c3ccc(Cl)cc3)nc2n(C)c1=O` (stereo not given), the growth in test [1] was 96.4%; in [2], 98.7%; in test [3] it was 89.8%; in test [4] it was 82.3%; in test [5], 108%; in [6], 103%. The growth in test [7] is 105%; in [8], 95.1%; in test [9] it was 99.3%; in test [10] it was 103%.

As for `CCOC(=O)c1cc2c(n1Cc1cccc(OC)c1)-c1oncc1CC2`, the growth was 34.7% in test [1]; 50.6% in test [2]; 37.1% in test [3]; -0.772% (active) in test [4]; 53.2% in test [5]; 42.8% in [6]. The growth in [7] was 7.23% (active); in test [8], 10.8%; in test [9], 13.1%; in test [10], 33.1%.

As for `CCOC(=O)C(CCC1=NC(C)(C)CC(C)O1)C(=O)OCC` (stereo not given), the growth in test [1] was 34.1%; in test [2], 107%; in test [3], 95.7%; in test [4] it was 77.5%; in [5], 101%; in [6], 6.26% (active). In addition, the growth in [7] is 45.7%; in [8], 106%; in test [9] it was 111%; in [10], 68.8%.

As to `O=C(NNC(=O)c1ccncc1)Nc1ccc([N+](=O)[O-])cc1`, the growth in test [1] is 95.8%; in test [2], 91.6%; in test [3], 114%; in [4], 89.6%; in test [5] it was 106%; in [6], 101%. The growth in test [7] was 96.5%; in test [8], 115%; in [9], 107%; in test [10], 81.2%.

In the case of `CCCCCCCCCCCCCC[n+]1ccc(C)cc1`, the growth in [1] is 13.2%; in [2], -36.2% (active); in test [3], -2.55% (active); in test [4], 23.7%; in test [5], -41.2% (active); in [6], 21.5%. The growth in [7] is 31.7%; in test [8] it was 39.2%; in test [9], -35.4% (active); in test [10], -36.6% (active).
